Assay outcomes deposited in PubChem by several laboratories.
ADAM10 inh: inhibits human ADAM10; O14672; recombinant ADAM10, EDANS/DABCYL FRET peptide cleavage, 3 h; inhibition, % at 7 µM; 0.62% of 370,000 active; AID 720582;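 active = inhibition above a per-campaign cutoff equal to the mean of compounds falling between control-based bounds plus 3 SD, cut at about 20% in these data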
proKLK7 act: activates the human kallikrein-7 zymogen. activation, % at 7 µM. AID 652039. purified proKLK7, EDANS-DABCYL substrate fluorescence; 100% is mature enzyme control, 0% vehicle. 0.9% of 370,000 active. P49862;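 active = activation above the mean of all tested compounds plus 3 SD, computed per campaign excluding outliers beyond control limits, cut at about 13% in these data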
Target sequence (P49862 whole entry, looked up): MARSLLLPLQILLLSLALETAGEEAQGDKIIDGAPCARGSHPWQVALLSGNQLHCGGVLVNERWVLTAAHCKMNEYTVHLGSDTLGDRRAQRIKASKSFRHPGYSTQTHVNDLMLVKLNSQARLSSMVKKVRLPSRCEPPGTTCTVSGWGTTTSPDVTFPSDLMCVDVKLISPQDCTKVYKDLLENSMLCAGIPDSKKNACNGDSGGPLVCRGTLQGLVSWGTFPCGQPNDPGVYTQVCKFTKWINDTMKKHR
MPTP block: blocks calcium-induced mitochondrial swelling. isolated mouse mitochondria, Ca2+ swelling absorbance, 30 min. 1.4% of 360,000 active. inhibition, % at 10 µM. AID 602449;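 active = inhibition of 50% or more, scaled per plate between neutral and stimulator controls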
Pemphigus Ab inh: blocks pemphigus antibody binding to human desmoglein-3; P32926; DSG3-coupled beads, scFv-anti-DSG3-GFP binding, flow cytometry; stronger effect = lower value; binding (percent of control), % at 10 µM; 0.48% of 310,000 active; AID 588358;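 active = binding more than 3 SD below its plate's average and above zero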;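 note: hits lower antibody fragment binding to DSG3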
rCAG binder: binds r(CAG) RNA repeats | r(CAG) RNA repeat, TO-PRO-1 dye displacement fluorescence | inhibition, % at 3 µM | 1.3% of 370,000 active | AID 651821;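 active = inhibition above the plate cutoff, the mean of all test compounds on that plate plus 3 SD, cut at about 35% in these data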;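 note: higher means more dye released from RNA so lower well fluorescence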
ADAM17 inh: inhibitors of human ADAM17; P78536; recombinant ADAM17, EDANS/DABCYL FRET peptide cleavage; inhibition, % at 6.95 µM; 0.83% of 370,000 active; AID 720648;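 active = inhibition above the mean of compounds lying between control limits plus 3 SD, set per campaign, cut at about 8.5% in these data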
Rh123 counter: mitochondrial membrane potential, counter-screen; 78% of 5,000 active; inhibition, % at 10 µM; AID 624504; isolated mitochondria, Rhodamine 123 fluorescence; shares compounds with MPTP block; in the data active = inhibition above about 22%
MPTP abs DR: dose response confirmation of mitochondrial permeability transition pore inhibitors; shares compounds with MPTP block; isolated mitochondria swelling, absorbance; IC50, µM; 58% of 780 active; AID 651561; in the data active = IC50 below about 20 µM
MPTP cs DR: active in counter-screen for permeability transition pore inhibitors | shares compounds with MPTP block | isolated mitochondria counterscreen, fluorescence read-out | IC50, µM | 49% of 780 active; in the data active = IC50 below about 80 µM
Of the large screens only hits and unclear results are named; the others gave an inactive call (follow-up assays come after a bar, where shown). The list is not random: actives were taken first. Their share in the collection is about 4.7%.

C(=C\c1nc(N2CCCC2)c2ccccc2n1)/c1ccccc1	MPTP block 90 | Rh123 counter 95
O=C(O)CN1C(=O)/C(=C\c2cccc(OC(=O)c3ccco3)c2)SC1=S	none
COc1cc(/C=C2/SC(=S)NC2=O)ccc1OS(=O)(=O)c1ccc(C)cc1	none (no result: ADAM10 inh, proKLK7 act, rCAG binder, ADAM17 inh)
C=C1CCC[C@]2(C)C[C@H]3OC(=O)C(CNC(C)(CO)CO)[C@H]3CC12 (stereo partly drawn)	none
O=C(Cc1cccc([N+](=O)[O-])c1)Nc1ccccc1	none
O=C(O)c1ccc(C2NCC(c3ccccc3Cl)c3c2[nH]c2ccccc32)cc1 (stereo not drawn)	none
O=C1Nc2ccc(S(=O)(=O)N3CCCC3)c3cccc1c23	none
CN(C)c1ccc(N=C/C=C2/N(C)c3ccccc3C2(C)C)cc1	MPTP block 82.3 | Rh123 counter 52.0
Cc1ccc(C(=O)NNC(=S)NC(=O)c2ccc(Cl)cc2Cl)cc1	MPTP block 87.9 | Rh123 counter inactive
COC(=O)C1=C(C)N(Cc2ccccc2C(F)(F)F)C(=NCc2cc(OC)c(OC)c(OC)c2)NC1c1ccccc1 (stereo not drawn)	none (no result: MPTP block, Pemphigus Ab inh)
COc1ccccc1NS(=O)(=O)c1cc(NC(=S)Nc2cc(C)cc(C)c2)ccc1Cl	MPTP block 97.4 | Rh123 counter 94.3
Cn1nc(CC(=O)Nc2ccc(N3CCN(C(=O)OC(C)(C)C)CC3)cc2)c2ccccc2c1=O	MPTP block 101, Pemphigus Ab inh 86 | Rh123 counter 74
O=C(COc1ccc(S(=O)(=O)NC2CCCCC2)cc1)NC1CCCC1	none
CC(=O)c1cccc(NC(=S)NCCCCc2ccccc2)c1	MPTP block 68 | Rh123 counter 81
COC(=O)[C@]12C[C@H](CC(=O)N3CCSCC3)C(=O)N(Cc3ccc4c(c3)OCO4)C1=C[C@H](C(C)(C)C)O[C@@H]2C	none (no result: MPTP block, Pemphigus Ab inh)
Cc1ccc2c(CN(C)Cc3ccc(Cl)cc3Cl)cc(=O)oc2c1	none
CCOC(=O)N1CCN(C(=O)C[C@@H]2C(=O)N(Cc3ccc(OC)cc3)C3=CCN(C(=O)OC(C)(C)C)C[C@]32C(=O)OCC)CC1	none (no result: MPTP block, Pemphigus Ab inh)
O=C(NCCSCc1ccco1)Nc1ccc(Cl)cc1	none (no result: Pemphigus Ab inh)
Cc1cc(F)ccc1S(=O)(=O)Nc1ccccc1C(=O)Nc1ccccc1N1CCOCC1	MPTP block 78 (no result: Pemphigus Ab inh) | Rh123 counter 89
CCOc1ccc(CN(C)CC(O)COC(c2ccc(OC)cc2)c2ccc(OC)cc2)cc1 (stereo not drawn)	MPTP block 67 | Rh123 counter inactive | MPTP abs DR 15 | MPTP cs DR 48
N#Cc1c(-c2ccc(Cl)cc2)n(O)c2ccccc12	MPTP block 95.6 (no result: ADAM10 inh, proKLK7 act, rCAG binder, ADAM17 inh) | Rh123 counter 99.6
COc1ccc(N(C)C(=O)C2CCN(S(=O)(=O)c3cccc4nonc34)CC2)c(OC)c1	none
COc1ccc(CNc2ncnc3c2[nH]c2ccccc23)cc1	MPTP block 91 | Rh123 counter 91
CCCCCC/C(C)=C1/SC(=S)NC1=O	MPTP block 83.1 | Rh123 counter 75.2
COC(=O)c1ccc(S(=O)(=O)N2CCC(NC(=O)CCC3CCCC3)CC2)cc1	none (no result: MPTP block, Pemphigus Ab inh)
CCCCCCCCCS(=O)(=O)N/N=C/c1cccc([N+](=O)[O-])c1	MPTP block 64 | Rh123 counter 61
Cc1c(OCC(=O)OC(C)(C)C)ccc2c3c(c(=O)oc12)CCC3	MPTP block 62.2 | Rh123 counter 56.1
c1ccc(OCCCCn2cnc3ccccc32)cc1	none (no result: Pemphigus Ab inh)
CCOC(=O)c1ccc(NC(=O)Nc2nc3ccccc3s2)cc1	MPTP block 83 | Rh123 counter 91
Cc1ccc(NC(=O)Nc2cnc3ccccc3c2)cc1	MPTP block 87 | Rh123 counter 71
COc1cc2c(cc1NC(=O)CSc1nnc(-c3cccc(Cl)c3)n1-c1ccccc1)oc1ccccc12	none (no result: MPTP block, Pemphigus Ab inh)
O=[N+]([O-])c1ccc2[nH]c3c(c2c1)CCCC3	MPTP block 72 | Rh123 counter 71
CCOc1ccc([C@@H]2CC=C(C(=O)O)CN2S(=O)(=O)c2ccc(C)cc2)cc1	none
CCCCC(=O)NC(=S)NNC(=O)c1ccc(Cl)cc1Cl	MPTP block 51.0 | Rh123 counter inactive | MPTP abs DR 15.1 | MPTP cs DR inactive
CC(=O)N1CCN(c2ccc(NC(=S)NC(=O)COc3ccc(C(C)(C)C)cc3)cc2)CC1	MPTP block 88.2 | Rh123 counter 87.8
COc1ccccc1N1CCN(C(=O)Cc2ccc(Cl)cc2)CC1	none
Brc1ccc2[nH]c3c(NCc4ccccn4)ncnc3c2c1	MPTP block 57 | Rh123 counter 72
Nc1[nH]c(C(=O)c2ccccc2)c(-c2ccc([N+](=O)[O-])cc2)c1C(=O)NCCc1c[nH]c2ccccc12	none (no result: Pemphigus Ab inh)
O=c1oc2c(-c3cccc(F)c3)cc(O)cc2s1	MPTP block 84 | Rh123 counter 85
CCCCCCN1C=C/C(=C\C=C(C#N)C#N)c2ccccc21	MPTP block 51 | Rh123 counter inactive | MPTP abs DR 9.3 | MPTP cs DR <2.5
O=C(NCc1ccc(F)c(F)c1)c1cccc2c(-c3cccnc3)coc12	none (no result: Pemphigus Ab inh)
O=C(Cc1cccc(C(F)(F)F)c1)NCc1cccc(Cl)c1	none
Cc1cccc(Nc2ncnc3ccc(Br)cc23)c1	none
CSCCC(NC(N)=O)C(=O)Nc1ccc(F)c(Cl)c1 (stereo not drawn)	MPTP block 64 | Rh123 counter 80
Cc1ccc(CNc2ncnc3cc(Cl)ccc23)cc1	MPTP block 87 | Rh123 counter 76
COc1ccc(CNC(=O)C2=CC(c3ccc(OC)cc3)=NS(=O)(=O)N2C)cc1	none
COc1cccc(NC(=O)CN(C)C(C)C(=O)NC(=O)NC2CCCCC2)c1 (stereo not drawn)	Pemphigus Ab inh inconclusive
CC(C)CCN(C)[C@H]1C[C@H]2c3[nH]c4ccccc4c3CCN2C[C@H]1[C@H](C)O	none (no result: MPTP block, Pemphigus Ab inh)
O=c1c2c(C(F)(F)F)cc(C(F)(F)F)nc2[nH]n1-c1ccccc1	MPTP block 90.0 | Rh123 counter 67.8
Cc1nc(N2CCc3ccccc3C2)[nH]c(=O)c1CCC(C)C	none (no result: ADAM10 inh, proKLK7 act, rCAG binder, ADAM17 inh)
O=C(NNc1ccccc1)NC(Cc1ccccc1)C(=O)O (stereo not drawn)	none
